Out of some 13,000 compounds screened, about 3,200 (25%) showed an effect of 50% or more. The list shows a part of the results.
What follows are molecules tested on P. falciparum stage V gametocytes. Conditions: 48 h, 5 µM; inhibitor.
Design: BacTiter-Glo ATP luminescence viability of purified stage V gametocytes in 384-well plates, per cent inhibition versus DMSO

SMILES	% Inhibition [%]
COc1ccc(CCc2ccc(-c3c(C)[nH]c(C)c(Cl)c3=O)cc2)cc1 [TCMDC-135654]	77.1
Cc1cnc(C(=O)Nc2cccc(-c3cccc(-c4nc5c(C)cccc5[nH]4)c3)c2)cn1 [TCMDC-137030]	-21.98
Cn1ccc(-c2cccc(Nc3ccnc4cc(-c5nccs5)ccc34)c2)n1 [TCMDC-138336]	105.5
O=C(Nc1ccc([N+](=O)[O-])cc1)c1nn(-c2ccccc2)cc1N=Cc1cccc(O)c1 [TCMDC-124108]	-28.07
Fc1ccc(OC2CN(c3nccc(NCc4ccccc4Cl)n3)C2)cc1 [TCMDC-135110]	91.97
Cc1cc(CN2CC[C@H](NC(=O)c3ccc(Cl)c(Cl)c3)C2)ccc1OC1CCN(Cc2ccccc2)CC1 [TCMDC-140282]	-33.37
N#Cc1ccc(-c2ccc(C(=O)NCCCCN3CCC(c4ccc5c(c4OCC(N)=O)CCCC5)CC3)nc2)cc1 [TCMDC-135212]	23.96
Cc1cc(NCCCCCCNc2cc(C)nc3c(C)cccc23)c2cccc(C)c2n1 [TCMDC-125702]	114
COc1ccc2c(c1CNCCCCCCNCc1c(OC)ccc3c1CCCC3)CCCC2 [TCMDC-137817]	117.4
COc1cccc(-c2csc(C(=O)NCC3CCN(Cc4ccc(C(C)(C)C)cc4)C3)c2)c1 (stereo not drawn) [TCMDC-134447]	100.1
COc1ccc2nccc([C@@H](O)CN3CCC(NCc4cc5cc(Cl)ccc5[nH]4)CC3)c2c1 [TCMDC-140697]	66.18
O=C(c1ccc(F)c2ccccc12)N1CCc2cc3nccc(N4CCN5CCC[C@H]5C4)c3cc21 [TCMDC-140043]	23.61
Cn1cncc1C(=O)Nc1ccc(-c2cccc(-c3nc4ccc(C(F)(F)F)cc4[nH]3)c2)cc1 [TCMDC-137062]	-23.24
Cn1nc(-c2ccc(CNC3CCc4ccccc43)cc2)c2cnc(NCCCN3CCCC3)nc21 (stereo not drawn) [TCMDC-135036]	65.55
O=C(COc1ccc(C(=O)c2ccccc2)cc1)Nc1nccs1 [TCMDC-124432]	-13.79
Cc1cc2nc(NC3=NC4(c5ccccn5)N=C(Nc5nc6cc(C)c(C)cc6[nH]5)NC4(c4ccccn4)N3)[nH]c2cc1C (stereo not drawn) [TCMDC-139105]	-75.39
CC(C)c1ccc(C2CCN(CCCCNC(=O)c3ccc(NC(=O)c4ccc(C(F)(F)F)cc4)cc3)CC2)c(O)c1 [TCMDC-138527]	105.5
O=C(/C=C/c1ccc(Cl)c(Cl)c1)NCCCCCN1CCCC(C(=O)Nc2cccc(Cl)c2)C1 (stereo not drawn) [TCMDC-136122]	-10.14
CCc1cc(NC2CCN(C)CC2)nc(Nc2ccc(C)cc2)n1 [TCMDC-133996]	57.8
Cc1cccc2nc(-c3cccc(-c4cccc(CNCCNC(=O)c5ccnn5C)c4)c3)[nH]c12.O=C(O)C(F)(F)F [TCMDC-133005]	-4.375
COc1cccc(NC(=O)COc2ccc(C(=O)Nc3nc4ccccc4[nH]3)cc2)c1 [TCMDC-125060]	-14.04
NCc1ccc(-c2cccc(CNC3CCN(Cc4ccccc4)CC3)c2)cc1 [TCMDC-140478]	84.33
CCCCCCCc1c2c(C)c(C(=O)OCC)nc-2cc2n1CC(C)=C2C [TCMDC-124023]	93.66
COc1ccc2c(NN=Cc3ccncc3)ccnc2c1 [TCMDC-142030]	-7.897

SMILES	% Inhibition [%]
Cc1ccc(CN2CCCN(Cc3cccc(NC(=O)c4ccc(-c5ccccc5)cc4)c3)CC2)cc1C [TCMDC-141851]	-43.17
O=C(Cc1ccc[n+]([O-])c1)Nc1cccc(-c2cccc(-c3nc4cc(F)ccc4[nH]3)c2)c1 [TCMDC-136989]	-50
NCc1ccc(Nc2nccc(Nc3ccc(-c4ccccc4)cc3)n2)cc1 [TCMDC-136004]	25.82
O=C(C=CC(=O)N1CCCCC1)NCc1ccccc1 [TCMDC-131645]	19.39
c1ccc2c(c1)cc(CNCCCN1CCN(CCCNCc3cc4ccccc4c4ccccc34)CC1)c1ccccc12 [TCMDC-137914]	113.5
CCC1(CC)N=C(N)N=C(N)N1OCc1ccc(Cl)c(Cl)c1 [TCMDC-131656]	33.88
c1ccc(-c2cc(NCCNc3cc(-c4ccccc4)nc4ccccc34)c3ccccc3n2)cc1 [TCMDC-137986]	24.95
OC(CNCc1ccccc1Oc1ccccc1)c1cccc(C(F)(F)F)c1 (stereo not drawn) [TCMDC-140397]	30.17
Cc1cccc(CNc2nc(C)cc(NCCC(=O)NCc3cccc(F)c3)n2)c1 [TCMDC-134882]	28.72
COc1c(Br)cc(Br)cc1C(C)=O [TCMDC-123841]	-7.365
COc1ccccc1CCNc1nc(C)cc(N[C@@H](Cc2ccccc2)C(=O)NCc2cccc(F)c2)n1 [TCMDC-134893]	92.55
Cc1cc(N2CCCC2)nc(Nc2ccc(NC(=O)COc3ccccc3)cc2)n1 [TCMDC-124969]	-41.99
CC1CCN(Cc2ccc(NC(=O)c3cc4ccc5cccnc5c4[nH]3)cc2)CC1 [TCMDC-125282]	-44.42
Cc1c2c(nn1-c1ccccc1)C(c1ccccc1)N(c1ccccc1)C2=O (stereo not drawn) [TCMDC-131674]	-2.033
O=C(NCc1ccco1)c1ccc(S(=O)(=O)c2ccc(Cl)cc2)cc1 [TCMDC-124393]	65.45
CO/C(=C\C=C\c1cc2cc(Cl)c(Cl)cc2[nH]1)C(=O)NCCCCN1CCN(c2ccccc2OC)CC1 [TCMDC-139178]	-64.2
O=C(NCCCN1CCN(c2cccc(Cl)c2)CC1)c1ccc(-c2nc3cc(Cl)c(Cl)cc3[nH]2)c(F)c1 [TCMDC-140084]	-21.33
CC(C)(C)c1nn(-c2ccccc2)c2[nH]c(=O)c(CNC3CCCC3)cc12 [TCMDC-136483]	5.874
FC(F)(F)c1ccc2nc(-c3ccc(-c4ccc(CNCCN5CCNCC5)cc4)cc3)[nH]c2c1 [TCMDC-132865]	81.47
COc1ccccc1N1CCN(c2cccc(F)c2C#N)CC1 [TCMDC-124862]	-55.85
O=C(/C=C/c1ccc(Cl)c(Cl)c1)N1CCC(NCc2ccc3[nH]ccc3c2)CC1 [TCMDC-134198]	36.44
CN1CC=C(c2c[nH]c3ccc(OCc4ccccc4)cc23)CC1 [TCMDC-132113]	-6.135
COc1ccc(NC(=O)c2cn(-c3ccc(C(C)(C)C)cc3)nc2C)cc1N1CCN(C)CC1 [TCMDC-138689]	-23.67
Cc1cc(N[C@@H](Cc2ccccc2)C(=O)Nc2ccccc2)nc(NCCc2cccs2)n1 [TCMDC-134814]	131.2

SMILES	% Inhibition [%]
O=C(O)CCSc1ncnc2nc[nH]c12 [TCMDC-125870]	-3.326
CC(=O)Nc1ccc(Nc2cc(C)nc(Nc3ccc(NC(C)=O)cc3)n2)cc1 [TCMDC-125764]	22.75
CCCCCCCN1CC[C@@H](C[C@H](N)Cc2ccnc3ccc(OC)cc23)[C@@H](CC)C1 [TCMDC-139827]	11.08
Cc1ccc(NC(=O)c2ccc(CN3CCCN(Cc4cccc(O)c4)CC3)cc2)cc1F [TCMDC-136395]	3.853
CC(C)C[C@H](NC(=O)c1cc2ccccc2s1)C(=O)N[C@H]1CCN(Cc2ccc(I)c(OCCN3CCCC3)c2)C1 [TCMDC-140287]	56
COc1ccc(Cl)cc1C(=O)Nc1ccc(-c2nc3ccccc3[nH]2)cc1 [TCMDC-125808]	9.6
Cc1cc(N2CCOCC2)nc2ccc(NC(=O)c3ccc(Cl)c([N+](=O)[O-])c3)cc12 [TCMDC-125441]	-11.29
COc1cccc(CN2CCCC(OC(c3ccc(F)cc3)c3ccc(F)cc3)C2)c1O (stereo not drawn) [TCMDC-136167]	-3.055
Cc1cc(C(=O)CN2C(=O)NC3(CCOc4ccccc43)C2=O)c(C)n1Cc1ccc(F)cc1 (stereo not drawn) [TCMDC-125246]	-0.05637
CCc1c(CCNCCCCCCNC(C)(C)Cc2ccc3c(c2CC)OCO3)ccc(OC)c1OC [TCMDC-132055]	110.7
CCc1sc(CN(CCCNc2cc(=O)c3ccccc3[nH]2)Cc2sc(CC)c(Br)c2-c2ccsc2)c(-c2ccsc2)c1Br [TCMDC-140753]	49.24
NC(=O)C1Cc2ccccc2CN1CC(=O)Nc1ccccc1Sc1ccccc1 (stereo not drawn) [TCMDC-124863]	48.06
CCCN(CCC)CCCN(CCCN(CCC)CCC)c1cc(C)nc(Nc2ccc(Cl)cc2)n1 [TCMDC-137773]	63.95
Cc1ncc([N+](=O)[O-])n1CCOC(=O)NC(Nc1ccc(Br)cc1)C(Cl)(Cl)Cl (stereo not drawn) [TCMDC-124219]	76.02
CCOc1cc(C(=O)Nc2cccnc2)cc(Br)c1OCCC(C)C [TCMDC-123549]	16.86
S=C(NCCCCCN1CCC(c2c[nH]c3ccccc23)CC1)Nc1cccc(I)c1 [TCMDC-139203]	89.1
CC1(C)N=C(N)N=C(N)N1c1ccccc1 [TCMDC-123984]	-31.19
N#Cc1ccc(N(CCOc2ccc3c(c2)CCC(=O)N3)Cc2ccccc2C(F)(F)F)cc1C(F)(F)F [TCMDC-132801]	23.33
OCCN1CCN(Cc2ccc(-c3ccc(-c4nc5ccc(F)cc5[nH]4)cc3)cc2)CC1 [TCMDC-133030]	-14.7
CC(C)c1sc(N2CCCCC2)nc1C(=O)Nc1ccc(F)cc1C(F)(F)F [TCMDC-134299]	-21.66
Cc1cc(NN=Cc2ccccc2F)c2cc(C(F)(F)F)ccc2n1 [TCMDC-142027]	-61.45
O=C(/C=C/c1ccc(Cl)c(Cl)c1)NCCCCCN1CCCN(C(=O)Nc2cccc(C(F)(F)F)c2)CC1 [TCMDC-135758]	79.21
c1ccc(CN2CCC(NCc3ccc(-c4ccc(CNC5CCCC5)cc4)cc3)CC2)cc1 [TCMDC-140492]	108.5
CCOC(=O)c1ccc(NC(=O)Nc2ccc(-c3cccc(-c4nc5c(C)cccc5[nH]4)c3)cc2)cc1 [TCMDC-133262]	-3.129
